Counter-ions that a name gives are not always drawn. ± gives the standard deviation of the averaged measurements.
Experiments:
Test in all cases: growth (OD600 after 10 h); higher = more growth (less inhibition)
[1] = test system: E. coli TESEC Alr+ wild-type control; settings: compound 0.1 mM; raw OD600 reference: median of DMSO wells 0.241, cell-free background 0.041
Procedure: (§1)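 TESEC Mtb Alr E. coli, or the Alr+ wild-type control, in 384-well plates with Prestwick library compounds at 0.1 mM and 1% DMSO, across arabinose induction levels of 1E3 to 1E7 nM. Growth is read as OD600 after 10 h at 37 °C in triplicate biological replicates.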

E. coli TESEC Mtb Alr [2] = settings: compound 0.1 mM
Procedure: as §1

E. coli TESEC Mtb Asd = settings: compound 0.1 mM
Procedure: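 TESEC E. coli strains in which the native enzyme is deleted and replaced by arabinose-inducible Mtb Asd, DapB, CysH or TrpD, each grown in its selective medium. Strains were screened against the Prestwick library at 0.1 mM and 1% DMSO in 384-well format at low and high arabinose induction. Growth is read as OD600 after 10 h in triplicate.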

[3] = test system: E. coli TESEC Alr+ wild-type control; settings: compound 0.1 mM; raw OD600 reference: median of DMSO wells 0.49, cell-free background 0.052
Procedure: (§2)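 TESEC Mtb Alr E. coli (ΔaraC ΔtolC ΔentC Δalr ΔdadX, arabinose-inducible Mtb Alr) or the Alr+ wild-type control strain, grown in defined M9-fructose medium without D-alanine in 96-well plates with Prestwick library compounds at 0.1 mM and 1% DMSO. Low Alr induction is 0.1 µM arabinose and high induction is 10 mM arabinose.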

E. coli TESEC Mtb Alr [4] = settings: compound 0.1 mM; remark: listed apart in the source
Procedure: as §2

[5] = arabinose 1000 nM, raw OD600 reference: median of DMSO wells 0.294, cell-free background 0.041
[6] = arabinose 10000 nM, raw OD600 reference: median of DMSO wells 0.264, cell-free background 0.041
[7] = arabinose 100000 nM, raw OD600 reference: median of DMSO wells 0.201, cell-free background 0.041
[8] = arabinose 1000000 nM, raw OD600 reference: median of DMSO wells 0.193, cell-free background 0.041
[9] = arabinose 10000000 nM, raw OD600 reference: median of DMSO wells 0.146, cell-free background 0.041
[10] = arabinose induction (level): High, raw OD600 reference: median of DMSO wells 0.331, cell-free background 0.041
[11] = arabinose induction (level): Low, raw OD600 reference: median of DMSO wells 0.417, cell-free background 0.041
[12] = arabinose 100 nM, raw OD600 reference: median of DMSO wells 0.413, cell-free background 0.052
[13] = arabinose 10000000 nM, raw OD600 reference: median of DMSO wells […], cell-free background 0.052

Row | Structure (SMILES) | growth [1] | growth (E. coli TESEC Mtb Alr [2]; [5]) | growth (E. coli TESEC Mtb Alr [2]; [6]) | growth (E. coli TESEC Mtb Alr [2]; [7]) | growth (E. coli TESEC Mtb Alr [2]; [8]) | growth (E. coli TESEC Mtb Alr [2]; [9]) | growth (E. coli TESEC Mtb Asd; [10]) | growth (E. coli TESEC Mtb Asd; [11]) | growth [3] | growth (E. coli TESEC Mtb Alr [4]; [12]) | growth (E. coli TESEC Mtb Alr [4]; [13])
1 | CN(Cc1cc(Br)cc(Br)c1N)C1CCCCC1 [Bromhexine hydrochloride] | 0.0422 ± 0.0023 | 0.0459 ± 0.0083 | 0.04107 ± 0.00031 | 0.0454 ± 0.0014 | 0.0423 ± 0.00059 | 0.0454 ± 0.00098 | 0.194 ± 0.028 | 0.0472 ± 0.0019 | 0.0641 ± 0.0033 | 0.0619 ± 0.0019 | 0.0553 ± 0.0034
2 | CC1(C)S[C@@H]2[C@H](NC(=O)[C@H](N)c3ccc(O)cc3)C(=O)N2[C@H]1C(=O)O [Amoxicillin] | 0.242 ± 0.006 | 0.297 ± 0.0057 | 0.251 ± 0.0052 | 0.211 ± 0.033 | 0.186 ± 0.0034 | 0.14 ± 0.0024 | 0.358 ± 0.097 | 0.321 ± 0.037 | 0.572 ± 0.07 | 0.422 ± 0.011 | 0.378 ± 0.0083
3 | CNNCc1ccc(C(=O)NC(C)C)cc1 [Procarbazine hydrochloride] | 0.251 ± 0.0067 | 0.304 ± 0.012 | 0.282 ± 0.0077 | 0.217 ± 0.028 | 0.177 ± 0.019 | 0.151 ± 0.0024 | 0.359 ± 0.043 | 0.476 ± 0.083 | 0.454 ± 0.01 | 0.4235 ± 0.0022 | 0.312 ± 0.02
4 | N=C(N)NCC1COC2(CCCCC2)O1 (configuration not stated) [Guanadrel sulfate] | 0.241 ± 0.0075 | 0.296 ± 0.0091 | 0.258 ± 0.0067 | 0.204 ± 0.017 | 0.183 ± 0.0022 | 0.138 ± 0.0046 | 0.363 ± 0.079 | 0.368 ± 0.036 | 0.635 ± 0.012 | 0.406 ± 0.013 | 0.324 ± 0.012
5 | CC(=O)O[C@]1(C(C)=O)CC[C@H]2[C@@H]3C=C(Cl)C4=CC(=O)CC[C@]4(C)[C@H]3CC[C@@]21C [Chlormadinone acetate] | 0.15 ± 0.0069 | 0.156 ± 0.0078 | 0.0802 ± 0.014 | 0.148 ± 0.0022 | 0.0653 ± 0.0047 | 0.11 ± 0.0088 | 0.12 ± 0.0098 | 0.0867 ± 0.0071 | 0.442 ± 0.0057 | 0.3733 ± 0.0037 | 0.203 ± 0.03
6 | Nc1nc2n[nH]nc2c(=O)[nH]1 [Azaguanine-8] | 0.21 ± 0.0092 | 0.241 ± 0.0083 | 0.194 ± 0.0047 | 0.239 ± 0.0079 | 0.143 ± 0.0028 | 0.132 ± 0.009 | 0.397 ± 0.01 | 0.42 ± 0.044 | 0.3656 ± 0.0032 | 0.409 ± 0.026 | 0.245 ± 0.16
7 | Nc1ccn([C@H]2CC[C@@H](CO)O2)c(=O)n1 [Zalcitabine] | 0.246 ± 0.0044 | 0.2977 ± 0.0013 | 0.279 ± 0.014 | 0.198 ± 0.035 | 0.172 ± 0.0063 | 0.1518 ± 0.00067 | 0.288 ± 0.037 | 0.407 ± 0.035 | 0.4783 ± 0.0003 | 0.409 ± 0.016 | 0.353 ± 0.02
8 | CC(C)NC[C@@H](O)COc1ccc(CC(N)=O)cc1 [(R)-(+)-Atenolol] | 0.255 ± 0.004 | 0.322 ± 0.019 | 0.262 ± 0.012 | 0.221 ± 0.013 | 0.1771 ± 0.00066 | 0.161 ± 0.0073 | 0.485 ± 0.012 | 0.442 ± 0.033 | 0.546 ± 0.038 | 0.405 ± 0.019 | 0.342 ± 0.012
9 | COc1ccc(-c2ccc(=N)n(CCCC(=O)O)n2)cc1 [Gabazine bromide] | 0.247 ± 0.012 | 0.279 ± 0.029 | 0.262 ± 0.007 | 0.225 ± 0.027 | 0.19 ± 0.0086 | 0.148 ± 0.0044 | 0.232 ± 0.02 | 0.342 ± 0.055 | 0.599 ± 0.11 | 0.402 ± 0.0095 | 0.341 ± 0.0049
10 | COc1ccccc1OCCNCC(O)COc1cccc2[nH]c3ccccc3c12 (configuration not stated) [Carvedilol] | 0.0443 ± 0.0033 | 0.0415 ± 0.00062 | 0.046 ± 0.0023 | 0.0419 ± 0.00047 | 0.04137 ± 0.0004 | 0.0456 ± 0.0015 | 0.0533 ± 0.004 | 0.0496 ± 0.0017 | 0.167 ± 0.11 | 0.4106 ± 0.0016 | 0.0825 ± 0.025
11 | CN1C(C(=O)Nc2ccccn2)=C(O)c2sccc2S1(=O)=O [Tenoxicam] | 0.195 ± 0.0081 | 0.238 ± 0.0097 | 0.223 ± 0.0086 | 0.212 ± 0.0097 | 0.152 ± 0.0064 | 0.139 ± 0.0027 | 0.281 ± 0.11 | 0.223 ± 0.01 | 0.493 ± 0.051 | 0.375 ± 0.05 | 0.277 ± 0.01
12 | C#C[C@]1(OC(C)=O)CC[C@H]2[C@@H]3CCC4=C[C@@H](OC(C)=O)CC[C@@H]4[C@H]3CC[C@@]21C [Ethynodiol diacetate] | 0.174 ± 0.0051 | 0.233 ± 0.016 | 0.215 ± 0.034 | 0.12 ± 0.0032 | 0.0855 ± 0.0055 | 0.161 ± 0.018 | 0.221 ± 0.012 | 0.358 ± 0.039 | 0.4 ± 0.018 | 0.384 ± 0.012 | 0.118 ± 0.019
